Screening data (PubChem BioAssay)
Pf apPOL block: Pf-apPOL inhibitors, biochemical, fluorescence; Recombinant Pf-apPOL, molecular beacon fluorescence, 1.5 h; inhibition, % at 10 µM; 210,000 compounds, 0.25% hits
mHTT CaM bind: mutant huntingtin-calmodulin interaction inhibitors – biochemical, AlphaScreen, primary screen; inhibition, % at 15 µM; 190,000 compounds, 3.6% hits; AID 1671202, 2021; AlphaScreen His-mHTT/GST-CaM binding, luminescence; P42858
Hits are given with their value; 0 = inactive; - = no result given. Rows were chosen to be rich in hits. Some 3.6% of all compounds tested hit in one or more screens of this group. No stated cut-off is given here; in the data, active means inhibition above about 50%; inactive means the rest.

SMILES	Pf apPOL block	mHTT CaM bind
Cc1ccc(Cl)cc1NC(=O)c1ccc(Cn2cncn2)cc1	0	0
COc1ccc(-c2cc(-c3ccccc3)nc(=O)[nH]2)cc1	0	0
O=C(Cc1nc(-c2cccnc2)n[nH]1)Nc1ccc(F)cc1	0	0
Fc1ccc(-c2nn[nH]n2)cc1	0	0
CCOc1ccc(NC2=CC(=NS(=O)(=O)c3ccc(OC)cc3)c3ccccc3C2=O)cc1	0	0
Brc1ccc2c(c1)NC(c1ccccc1)=NC(c1ccncc1)=N2	0	70.7
Cc1ccnc(Nc2nc(-c3sc(C)nc3C)cs2)c1	0	0
O=C(Nc1c(C(=O)O)oc2ccc(Cl)cc12)c1ccc(C(F)(F)F)cc1	85	0
O=C1OCCN1C(=O)[C@H]1[C@H](c2ccc(F)cc2)C(c2cccc(Cl)c2)=NN1c1ccccc1	0	0
CCOc1ccc(NC2=CC(=NS(=O)(=O)c3ccccc3)c3ccccc3C2=O)cc1	0	66
COc1ccc(N2CCN(Cc3cnoc3-c3ccccc3)CC2)cc1	0	57.2
NNc1ncnc2ccccc12	-	100
COc1ccc(CNC(=O)c2ccnc(N3CCNC(c4ccccc4)C3)c2)c(OC)c1 (stereo not given)	0	0
O=c1c2cn[nH]c2nc(SCc2cccc([N+](=O)[O-])c2)n1-c1ccc(Cl)cc1	0	0
CC(C)C(=O)N1CCc2ccc(NS(=O)(=O)Cc3ccc(Cl)cc3)cc2C1	94	0
CCOc1ccccc1CN1CCc2nc(Nc3ccc4c(c3)OCCO4)ncc2C1	0	83.3
Cc1ccc(NC(=O)Cc2nc(-c3ccccn3)n[nH]2)cc1	0	69
COc1ccc(C(CCN2CCOCC2)c2c(O)cc(OC)cc2OC)cc1 (stereo not given)	0	0
CN(C)C=C(C#N)C(=O)Nc1cc(C(F)(F)F)ccc1Cl	0	-
COc1cccc(C2C(C#N)=C(N)Oc3n[nH]c(C)c32)c1 (stereo not given)	0	0
Cc1ccc(NC(=O)C2C(C=C(Cl)Cl)C2(C)C)cc1C (stereo not given)	0	0
COc1ccc(C(O)CN2CCN(c3cccc(Cl)c3)CC2)cc1OC (stereo not given)	0	0
O=C(Cc1cccs1)Nc1cccc(C(=O)c2ccccc2)c1	0	0
Oc1ccc(CNc2ccc3cn[nH]c3c2)cc1	0	0
COc1ccccc1N1CCN(C(=O)c2ccc(CSc3ccccc3)cc2)CC1	0	68
SMILES	Pf apPOL block	mHTT CaM bind
CCSc1sc(CC)cc1C1C(C(=O)Nc2ccc(C)cn2)=C(C)NC2=C1C(=O)CCC2 (stereo not given)	0	0
O=C(NCCCc1ccccc1)c1ccc2c(c1)NC(=O)C1CCCN21 (stereo not given)	0	67
CCOC(=O)c1ccc(Oc2coc3c(CN4CCCCC4)c(O)ccc3c2=O)cc1	0	0
C=CCc1ccccc1OCC(O)CN1CCN(c2ccc(F)cc2)CC1 (stereo not given)	0	75.5
COc1ccc(-c2ccc(CCC(=O)O)n2-c2ccc(OC)cc2OC)cc1	0	0
COc1ccc(C)cc1NC(=O)NCCC1CCN(S(=O)(=O)c2ccc(C)cc2)CC1	0	0
O=C(Nc1ccccc1)c1ccc2nc(NC(=O)c3ccc([N+](=O)[O-])cc3)sc2c1	0	0
CCOc1ccc(NC(=O)C2CCCN(c3nnc4ccccn34)C2)cc1 (stereo not given)	0	0
CCn1c(SCC(=O)c2ccc(Cl)cc2Cl)nnc1-c1ccc2c(c1)OCO2	0	0
O=C1S/C(=C\c2ccccc2Cl)C(=O)N1c1ccc(O)cc1	0	74.0
O=C(NCCCN1CCCC1)C1CCCN(c2ncc(-c3ccccc3)cn2)C1 (stereo not given)	0	0
CCCSCCCNC(=O)c1csc2c1CCCC2	0	0
CC12CC3CC(C)(C1)CC(C(=O)NCc1ccccn1)(C3)C2	0	0
O=[N+]([O-])c1cccc(/C=C/c2ccccn2)c1	67	0
COc1cc(/C=C2\C(=O)NN(c3ccc(C)c(Cl)c3)C2=O)cc(OC)c1OC	0	0
O=C(c1ccccn1)N1CCCN(Cc2nc3cc(Cl)ccc3o2)CC1	0	0
COc1ccc(OC)c(S(=O)(=O)n2cc([N+](=O)[O-])cn2)c1	0	100
COc1ccc(OC)c(S(=O)(=O)NCCC2CCN(C(=O)c3ccccc3)CC2)c1	0	63
COc1ccc(NC(=O)CN2C(=O)C(c3ccccc3)=NC23CCCCCC3)cc1	0	0
COc1cccc(C2CC(=O)Nc3n[nH]c(-c4ccccc4)c32)c1 (stereo not given)	0	0
